Screens deposited in PubChem by Broad Institute.
Rows were chosen to be rich in hits. Some 3.8% of all compounds tested hit in one or more screens of this group.
Wnt act – Wnt/beta-catenin pathway activators, primary screen, cell-based, plate reader, single point; Wnt/beta-catenin reporter cell assay, activator; activation, % at 9.35 µM; actives 1.2% (n = 300,000); AID 743398, 2014; in the data active means activation above about 30%, passing the limit was not always enough;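 further: 0% = neutral control wells and 100% = positive control wells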
esBAF inh – Bmi1 luciferase reporter increase in mESCs, primary screen, esBAF inhibitor project, mouse ES cells, Bmi1 luciferase knock-in, single point. reporter increase, % at 12.5 µM. AID 602393, 2012. actives 2% (n = 350,000). 24 h; 100% = twice the neutral-well signal; in the data active means activation above about 40%;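 further: 0% = median of the plate's neutral control wells and 100% = double that signal; a rise in the Bmi1 reporter signal indicates esBAF inhibition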
HSF1 inhib – HSF1 inhibitors in luciferase reporter cells, primary screen, cell-based, NIH3T3, luminescence. NIH3T3-HGL HSE-luciferase, MG132-induced, luminescence 8 h; active compounds read low. activity change, negative = inhibition, % at 7.5 µM (by protocol). actives 0.77% (n = 300,000);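 active means more than half of replicate wells show activity change below -50%, luminescence cut by over half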;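 further: luciferase reports HSF-1 transcriptional activity via heat shock element; 0% = median of DMSO wells and -100% = zero luminescence signal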
HSF-1 act – HSF-1 activators, primary screen, NIH3T3-HGL cells, MG132 stress, luminescence, single point. activation, % at 9 µM. actives 1.7% (n = 300,000). NIH3T3-HGL HSF-1 luciferase reporter, 8 h; 100% = twice DMSO control signal;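 active means mean replicate activation of at least 50% with a set share of replicates each reaching 50%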;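 further: 0% = median of the neutral control wells and 100% = twice that signal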
MITF TRPM1 HTS – activators of MITF-driven TRPM1 promoter reporter, primary screen, cell-based, SK-MEL-5, luciferase, single point; SK-MEL-5 TRPM1-promoter luciferase, 24 h; % of positive control, neutral wells = 0; activation, % at 12.5 µM; actives 0.75% (n = 300,000); AID 588334, 2011;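 active means mean activation of at least 80% with every replicate also reaching 80%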;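 further: 0% = neutral control wells and 100% = parthenolide positive control wells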
The depositor's hits bear a star; ? = inconclusive; / = no result given.

SMILES	Wnt act	esBAF inh	HSF1 inhib	HSF-1 act	MITF TRPM1 HTS
Cc1noc(C)c1NC(=O)Nc1cccc2c1O[C@@H](CN(C)C)[C@H](C)CN([C@H](C)CO)C2=O	/	2	/	/	/
O=C(Nc1ccc2c(c1)OCO2)c1ccc(Cl)s1	/	0	32	?	59
O=C(NCCc1ccccc1)c1ccc(NC(=O)c2cccnc2)cc1	-2	15	5	-16	-7
CC(=O)Nc1ccc(NC(=O)COC(=O)c2cc(S(=O)(=O)N(C)C)ccc2N2CCCC2)cc1	0	/	1	7	2
O=C(OCCCN1CCOCC1)c1ccc(O)c(O)c1	7	/	-65*	-73	18
Cn1c(C(=O)NN)cc2cc(OCc3ccccc3)ccc21	12	4	-84*	-86	/
Cc1ccc(S(=O)(=O)N(C)C[C@H]2Oc3c(NC(=O)Nc4c(C)noc4C)cccc3C(=O)N([C@H](C)CO)C[C@@H]2C)cc1	/	-4	/	/	/
O=C(N=C1N=C2C=CC=CN2Cc2ccccc21)c1ccc(S(=O)(=O)N2CCCC2)cc1	44*	50*	13	-4	103*
COC(=O)C[C@@H]1CC[C@H]2[C@@H](COc3ccc(NC(=O)c4ccccc4F)cc3C(=O)N2C)O1	/	1	/	/	/
COc1cccc(NC(=O)N[C@H]2CC[C@H](CC(=O)Nc3ccc(-c4ccccc4)cc3)O[C@@H]2CO)c1	/	18	/	/	/
O=C(CSC(=S)N1CCCCC1)Nc1ncc2c(n1)CCCC2=O	-3	/	-52*	-59	/
CC(=O)c1c(-c2ccc(Cl)cc2Cl)noc1C	9	/	-57*	-64	/
CC(=O)NC(c1ccc(C(C)C)cc1)c1ccc2cccnc2c1O (stereo not given)	1	-39	-52*	-54	/
CC1(C)Cc2c(C#N)c(NCc3ccco3)nc(-c3ccco3)c2CO1	/	-7	-4	4	10
O=C(Nc1ccc2c(c1)[C@@H]1C[C@H](CC(=O)N3CCOCC3)O[C@H](CO)[C@@H]1O2)C1CCC1	/	3	/	/	/
COc1ccc(S(=O)(=O)N2CCOCC2)cc1NC(=O)c1ccc(Cl)cc1	0	-3	6	23	11
CCOC(=O)c1cnc(-c2ccccc2)nc1N	-1	24	19	46	40
Fc1ccccc1CSc1ncnc2c1ncn2C1CCCCO1 (stereo not given)	48*	38	/	/	89*
Cc1ccc(O)c(NC(=O)CSc2n[nH]c(-c3ccccc3)n2)c1	2	10	120	109*	-14
CCNC(=O)C[C@H]1CC[C@@H]2[C@@H](COc3ccc(NC(=O)c4ccc5c(c4)OCO5)cc3C(=O)N2C)O1	/	8	/	/	/
COc1ccccc1-c1nc(SCc2ccccn2)n[nH]1	3	60*	16	25	-3
O=C(O)c1ccc(COc2ccc3c(c2)CCC3)cc1	33*	/	-12	-7	25
COc1ccc(NC(=O)c2cc3ccccc3o2)cc1	4	58*	33	55*	55
CCOC(=O)CSc1ccc(C(=O)NCCCN2CCOCC2)cc1[N+](=O)[O-]	1	1	-69*	-75	/
CCOC(=O)c1c(C)[nH]c(C(=O)COC(=O)c2cccnc2Cl)c1C	16	65*	/	/	83*
SMILES	Wnt act	esBAF inh	HSF1 inhib	HSF-1 act	MITF TRPM1 HTS
Cc1noc(C)c1NC(=O)N(C)C[C@H]1OCCCC[C@@H](C)Oc2ccc(NS(=O)(=O)c3cccs3)cc2C(=O)N([C@H](C)CO)C[C@H]1C	/	2	/	/	/
O=C(c1cc2ccccc2o1)c1cccs1	58*	?	22	22	/
COc1ccc(NC(=O)N(C)C[C@H]2Oc3c(NC(=O)Nc4c(C)noc4C)cccc3C(=O)N([C@@H](C)CO)C[C@H]2C)cc1	/	-3	/	/	/
Cc1ccc(C2CCN(C(=S)NC3CCCCC3)C2)cc1 (stereo not given)	10	10	-2	-14	13
Cc1cc(Oc2nc3ccccn3c(=O)c2/C=C(\C#N)C(=O)NC2CCS(=O)(=O)C2)ccc1Cl (stereo not given)	-2	1	42	60*	-19
C=CCNC(=O)C1CC1(c1cccc(C)c1)c1cccc(C)c1 (stereo not given)	42*	/	0	-11	/
COc1ccc(Cl)cc1Nc1nc2ccc(C)cc2n2cnnc12	9	2	-2	2	11
